Most compounds without a hit are left out; they make up all but 11% or so of the library.
ALDH1A1 inh: qHTS Assay for Inhibitors of Aldehyde Dehydrogenase 1 (ALDH1A1) | Aldehyde dehydrogenase 1A1 (Homo sapiens), P00352 | Potency, µM (doses to about 75.3 µM), hits mostly inhibitors | hit rate 7.3% among 220,000 | Purified ALDH1A1, NADH fluorescence, propionaldehyde substrate
Target sequence (P00352 whole entry, looked up): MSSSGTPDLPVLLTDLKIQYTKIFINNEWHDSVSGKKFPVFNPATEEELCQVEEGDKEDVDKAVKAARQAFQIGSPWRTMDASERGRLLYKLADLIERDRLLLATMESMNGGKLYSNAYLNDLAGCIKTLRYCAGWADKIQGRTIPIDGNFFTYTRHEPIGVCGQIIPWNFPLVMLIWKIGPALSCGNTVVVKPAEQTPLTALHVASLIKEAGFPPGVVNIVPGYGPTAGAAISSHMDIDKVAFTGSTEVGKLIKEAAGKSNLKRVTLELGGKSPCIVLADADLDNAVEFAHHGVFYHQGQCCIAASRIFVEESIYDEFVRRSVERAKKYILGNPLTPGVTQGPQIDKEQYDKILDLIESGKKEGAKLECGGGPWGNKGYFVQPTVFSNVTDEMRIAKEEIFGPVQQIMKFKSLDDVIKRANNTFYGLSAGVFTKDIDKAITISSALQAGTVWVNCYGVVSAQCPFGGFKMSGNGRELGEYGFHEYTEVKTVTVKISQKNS
PNC assembly inh: High Content Assay for Compounds that inhibit the Assembly of the Perinucleolar Compartment | PC3M PTB-GFP, PNC prevalence imaging, 16 h; hits give low values | hit rate 3.1% among 140,000 | activity change (PNC), negative = inhibition, % at 10 µM | AID 2417, 2010;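 active = readout at or below -70, meaning at least 70% loss of cells showing the perinucleolar compartment, a nuclear body marking cancer cells; inconclusive = readout between -30 and a set limit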
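Read-out is percentage of cells bearing a perinucleolar compartment, from automated 20x imaging of fixed, Hoechst-stained PC3M PTB-GFP cells. Cells were seeded 4 h, then exposed 16 h to compound (23 nl of library stock) in duplicate plates.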
HPGD block: qHTS Assay for Inhibitors of HPGD (15-Hydroxyprostaglandin Dehydrogenase); purified HPGD, NADH fluorescence kinetic, PGE2 substrate; Potency, µM, actives largely listed as inhibitors; 15-hydroxyprostaglandin dehydrogenase [NAD(+)] (Homo sapiens), P15428; AID 894, 2007; hit rate 4.3% among 150,000
Target sequence (P15428 whole entry, looked up): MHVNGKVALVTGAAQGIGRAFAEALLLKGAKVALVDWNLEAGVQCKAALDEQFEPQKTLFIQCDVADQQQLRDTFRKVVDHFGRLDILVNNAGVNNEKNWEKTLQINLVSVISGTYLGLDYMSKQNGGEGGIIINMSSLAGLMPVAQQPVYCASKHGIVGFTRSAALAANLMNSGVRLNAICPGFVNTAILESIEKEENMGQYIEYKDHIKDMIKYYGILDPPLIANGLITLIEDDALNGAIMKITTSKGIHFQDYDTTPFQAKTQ
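NADH formation kinetics: reaction with 30 uM PGE2 and 1 mM NAD+ (final), 20 nM enzyme, Tris-HCl pH 8 with Tween 20, after 15 min compound preincubation at room temperature. Fluorescence change, last versus first of five reads.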
Of the large screens only hits and unclear results are named; the others gave an inactive call. Unless noted, calls follow the shape of the dose curve; as a rule, active = well fitted inhibition curve with a large enough effect (not every such curve was filed as active); inconclusive = small, poorly fitted or top-dose-only effect, or another doubt; inactive = no such curve, though single readings can be large or run the other way.

CC1=C(c2ccc(Cl)cc2)[N+](=O)C(C)(C)N1[O-]	none
O=C(CSc1ccc2ccccc2n1)NCc1ccc2c(c1)OCO2	ALDH1A1 inh 18µM (no result: PNC assembly inh, HPGD block)
COc1ccccc1NC(=O)c1ccc(-c2nn(C)c(=O)c3ccccc23)cc1	none (no result: PNC assembly inh, HPGD block)
COc1ccccc1C(=O)N1CCCC(c2nc(-c3cc(OC)c(OC)c(OC)c3)no2)C1 (stereo unspecified)	none
CCOC(=O)c1c(NC(=O)c2ccc(N3C(=O)[C@@H]4[C@H](C3=O)[C@H]3C=C[C@@H]4C3)cc2)sc2c1CC(C)CC2 (stereo partly specified)	ALDH1A1 inh inconclusive, PNC assembly inh -125, HPGD block inconclusive
OCCn1c(CSc2nnc(-c3ccco3)n2-c2ccccc2)nc2ccc(Cl)cc21	ALDH1A1 inh 13µM, HPGD block inconclusive
Cc1cc(C(F)(F)F)c2c(=O)[nH]c(=O)n(Cc3ccccc3)c2n1	HPGD block 10µM
COc1ccc(C2=C(Nc3ccc(F)cc3)c3ccccc3C2=O)cc1	ALDH1A1 inh inconclusive, HPGD block 25µM
Nc1nc(N)c2nc(-c3ccccc3)c(N)nc2n1	ALDH1A1 inh inconclusive, HPGD block inconclusive
Cc1ccc(-n2c(SCC(=O)NCCN3C(=O)CSC3=O)nnc2-c2ccccc2)cc1	none
CCNC(=O)CN(CCc1ccccc1)S(=O)(=O)c1ccc(OC)cc1	ALDH1A1 inh inconclusive
N#Cc1ccc(NC(=O)CCc2ccc(S(=O)(=O)N3CCOCC3)cc2)cc1	ALDH1A1 inh inconclusive, PNC assembly inh inconclusive
O=C(O)CC/C(=N/NC(=O)c1cccs1)c1ccccc1	none
Nc1cc(-c2ccc(Cl)cc2)nn1-c1ccccc1	none (no result: PNC assembly inh, HPGD block)
CCOC(=O)N1CCC(N(CCOC)C(=O)Nc2ccc(CC)cc2)CC1	none
O=C(Cc1ccccc1Cl)NC1(O)C(=O)c2ccccc2C1=O	ALDH1A1 inh 1.12µM (no result: PNC assembly inh, HPGD block)
COc1ccc(C(=S)NC2CCCCC2)cc1	none (no result: HPGD block)
CCC(C)NC(=O)C1c2cc(OC)c(OC)cc2C(=O)N(C)C1c1cccs1 (stereo unspecified)	none
Cc1cc(NC(=S)Nc2ccc(C)c(Cl)c2)n[nH]1	ALDH1A1 inh 1.4µM (no result: PNC assembly inh, HPGD block)
C=CCNC(=S)NNC(=O)COc1ccc(Cl)cc1Cl	ALDH1A1 inh inconclusive
Cc1cc(C)cc(NC(=S)N2CCN(Cc3ccccc3)CC2)c1	none (no result: PNC assembly inh, HPGD block)
COc1ccc(-c2cnnn2-c2ccc(NC(=O)c3ccc(S(=O)(=O)N4CCCCC4)cc3)cc2)cc1	ALDH1A1 inh inconclusive, PNC assembly inh inconclusive
Cc1cccc(NC(=O)CCc2ccccc2)c1	none (no result: PNC assembly inh, HPGD block)
CC(=O)[C@H]1[C@@H]2C(=O)N(c3cccc(Cl)c3)C(=O)[C@@H]2[C@H]2c3ccccc3C=CN21	ALDH1A1 inh 7.9µM, HPGD block 35µM
CC(O)Cc1nsc(NC(=O)c2ccc(Br)o2)n1 (stereo unspecified)	PNC assembly inh inconclusive
O=C(NC(=S)Nc1ccc(S(=O)(=O)Nc2ccccc2)cc1)C1CC1	ALDH1A1 inh 22µM (no result: PNC assembly inh, HPGD block)
COc1cccc(C2=CC(c3ccc(OC)c(OC)c3)NC(=S)N2)c1 (stereo unspecified)	ALDH1A1 inh 14µM (no result: PNC assembly inh, HPGD block)
O=S(=O)(Cc1ccc(Cl)cc1)c1ncc(CO)n1Cc1ccccc1	none (no result: PNC assembly inh, HPGD block)
O=C1CCCC(=O)C1=Cc1c[nH]c2ccccc12	ALDH1A1 inh inconclusive, HPGD block 22µM
C=CCNC(=O)c1ccc(Cn2c(=S)[nH]c3cc4c(cc3c2=O)OCO4)cc1	none
CCCc1[nH]nc2c1C(c1cccnc1)C(C#N)=C(N)O2 (stereo unspecified)	ALDH1A1 inh 14µM
CCC(=O)NC(Nc1sc2c(c1C(=O)OC)CCN(C)C2)(C(F)(F)F)C(F)(F)F	ALDH1A1 inh inconclusive, PNC assembly inh inconclusive
COc1ccc(-c2csc(NC(=O)CN3C(=O)CCC3=O)n2)cc1OC	HPGD block 28.2µM
NC(=O)c1ccccc1-c1nc(-n2ccnc2)c2ccccc2n1	none (no result: PNC assembly inh, HPGD block)
Cc1ccc(/C=N/N2CCN(Cc3ccccc3)CC2)o1	ALDH1A1 inh inconclusive
COc1cccc(C2=NOC(C(=O)Nc3cccc(C(C)=O)c3)C2)c1 (stereo unspecified)	ALDH1A1 inh 4µM
O=C(NN1CCOCC1)c1cc(S(=O)(=O)Nc2cccc(C(F)(F)F)c2)ccc1Cl	PNC assembly inh -97.7 (no result: HPGD block)
COc1ccc(C2C(C#N)=C(N)Oc3cc(O)ccc32)cc1OC (stereo unspecified)	none
C1CCN(CC[C@@H]2CCCCN2)CC1	none (no result: PNC assembly inh)
O=c1[nH]c(Cl)nc2c1ncn2C1OC(CO)C(O)C1O (stereo unspecified)	HPGD block inconclusive (no result: PNC assembly inh)
Cc1ccccc1NC(=O)N1CCN(C/C=C/c2ccccc2)CC1	none (no result: PNC assembly inh, HPGD block)
COc1ccccc1NCC(=O)N/N=C(\C)c1cccs1	none (no result: PNC assembly inh, HPGD block)
COC(=O)c1c(NC(=O)c2cccnc2Cl)sc(C(=O)N(C)C)c1C	PNC assembly inh inconclusive
COc1ccc(C(C(=O)Nc2ccc(C(C)C)cc2)N(Cc2ccco2)C(=O)CC2NC(=O)NC2=O)cc1 (stereo unspecified)	ALDH1A1 inh 25µM (no result: PNC assembly inh, HPGD block)
CCOC(=O)c1cc(C(=O)c2ccccc2O)cn2c(=O)c3c(C)c(C)sc3nc12	ALDH1A1 inh 14.1µM (no result: PNC assembly inh, HPGD block)
Cn1cccc1C(=S)N=P(C1CCCCC1)(N1CCOCC1)N1CCOCC1	ALDH1A1 inh inconclusive, PNC assembly inh inconclusive
O=C(C1CCN(S(=O)(=O)c2cccc3cccnc23)CC1)N1CCN(c2ccccc2)CC1	none
N#Cc1cn(Cc2ccccc2)c2ccccc12	ALDH1A1 inh inconclusive
Cc1ccccc1C(=O)N1CCN(c2ncnc3c2cnn3-c2ccccc2)CC1	ALDH1A1 inh 7.94µM
CCN1C(=O)C(CC(=O)Nc2ccc(F)cc2)N(CCCN2CCN(c3ccc(F)cc3)CC2)C1=S (stereo unspecified)	none (no result: PNC assembly inh, HPGD block)
O=C(COC(=O)CNC(=O)C12CC3CC(CC(C3)C1)C2)NC1CCS(=O)(=O)C1 (stereo unspecified)	PNC assembly inh inconclusive
CSc1nc(C)cc(SCCO)n1	none
O=C(/C=C/c1ccco1)Nc1cc(Cl)ccc1C(=O)O	ALDH1A1 inh inconclusive, HPGD block 31.6µM
Fc1cccc(CSc2ncnc3c2ncn3[C@H]2CCCS2)c1	none (no result: PNC assembly inh)
CC(C(=O)O)N1C(=O)C2C3CC(C2C1=O)C1C(c2ccccc2)c2sc(=O)[nH]c2SC31 (stereo unspecified)	ALDH1A1 inh inconclusive
CCOC(=O)C1=C(c2ccccc2)NC(=O)NC1c1cc(Br)c(O)c(OC)c1 (stereo unspecified)	ALDH1A1 inh 22µM (no result: PNC assembly inh, HPGD block)
COC(=O)[C@@H]1C[C@@]2(O)[C@@H](O)[C@@H](O)[C@@H](O)C[C@H]2N1Cc1ccc(Cl)cc1	none (no result: PNC assembly inh)
COc1cc(C(=O)CCN2CCC(c3ccccc3)C2)cc(OC)c1OC (stereo unspecified)	ALDH1A1 inh 0.04µM
CCOC(=O)c1ccc(CC2S/C(=C(\C#N)C(C)=O)NC2=O)cc1 (stereo unspecified)	HPGD block 14µM
O=C(c1cc2nc(C3CC3)cc(C(F)F)n2n1)N1CCOCC1	ALDH1A1 inh inconclusive, PNC assembly inh inconclusive, HPGD block 32µM
COc1ccc(N2CCC(CNC(=S)Nc3cccc(OC)c3)C2)cc1 (stereo unspecified)	ALDH1A1 inh inconclusive
O=C(COC(=O)c1cccc(C(=O)OCC(=O)NCc2ccc(F)cc2)n1)NCc1ccc(F)cc1	none
CC1=Nc2ccccc2N=C(NC(=O)CN2CCN(c3ccccc3)CC2)C1c1ccccc1 (stereo unspecified)	ALDH1A1 inh 0.89µM (no result: PNC assembly inh, HPGD block)
CN(C)c1ccc(/C=C/c2cc[n+]([O-])cc2)cc1	PNC assembly inh inconclusive
CCOc1ccccc1-n1c(SCC(=O)NC(C)CC)nnc1-c1ccoc1C (stereo unspecified)	none
CC1(C)CC(=O)C(C=NCCCO)=C(O)C1	PNC assembly inh -87
COc1ccc(N(CC(=O)NCc2cccnc2)S(=O)(=O)c2c(C)nn(C)c2C)cc1	PNC assembly inh inconclusive
CC(=O)c1nc(-c2ccccc2)sc1C	none (no result: PNC assembly inh, HPGD block)
CCN(CC(=O)NC)S(=O)(=O)c1ccc(Br)cc1	none
